Laboratory results as given in PubChem BioAssay AID720597 (Broad Institute, 2013).
Entries with a potency or affinity are not part of this list. Active and inactive are the calls of the source.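 The calls were made as follows: active = fitted half-maximal dose no more than twice the top valid tested dose, for compounds that lower signal; inconclusive = fit invalid, or curve flat with activity between -70 and -30; inactive = potency past limit, curve flat within ±30, or signal increasing.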

target: NAD-dependent protein deacylase sirtuin-5, mitochondrial (Homo sapiens) (UniProt Q9NXA8); test: SIRT5 deacylase inhibitors, dose response, biochemical, fluorescence imaging, cherry-pick, set 6 (AID 720597); details: Purified SirT5, succinyl-peptide-AMC/trypsin fluorescence; series mostly up to 15 µM; activity change, negative = inhibition: at the top concentration;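 also: lower AMC signal can also come from blocking the trypsin step; 0% = median of neutral control wells and -100% = median of positive control wells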
Sequence (Q9NXA8 whole entry, looked up): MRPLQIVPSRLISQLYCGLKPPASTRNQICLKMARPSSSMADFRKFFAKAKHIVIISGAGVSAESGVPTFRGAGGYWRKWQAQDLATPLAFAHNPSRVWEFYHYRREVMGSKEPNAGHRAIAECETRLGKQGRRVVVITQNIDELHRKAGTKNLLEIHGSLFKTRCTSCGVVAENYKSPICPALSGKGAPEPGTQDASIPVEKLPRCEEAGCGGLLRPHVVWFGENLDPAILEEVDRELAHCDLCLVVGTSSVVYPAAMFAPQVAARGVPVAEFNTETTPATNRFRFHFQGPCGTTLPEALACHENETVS

Activity change, negative = inhibition, inactive:
O=C(NCC[C@@H]1CC[C@@H](NC(=O)C2CC2)[C@H](CO)O1)c1cc(Cl)cc(Cl)c1 19.4%
C[C@H](CO)N1C[C@H](C)[C@H](CN(C)Cc2ccncc2)Oc2ccc(NC(=O)CCN3CCOCC3)cc2C1=O -11.7%
COCCNC(=O)c1cc2c(c(-c3cccc(-c4cccc(F)c4)c3)n1)[C@H](CCO)N([S@@](=O)C(C)(C)C)C2 -5.5%
C[C@H]1CN([C@@H](C)CO)S(=O)(=O)c2ccc(/C=C/c3ccccc3)cc2O[C@H]1CN(C)C(=O)Nc1cc(F)ccc1F 31.2%
COCC(=O)NC[C@H]1N[C@H](CO)[C@H]1c1ccc(C2=CCCCC2)cc1 -13.8%
C[C@H]1CN([C@@H](C)CO)S(=O)(=O)c2ccc(/C=C/c3ccccc3)cc2O[C@H]1CN(C)C(=O)NC1CCCC1 2.54%
Cc1noc(C)c1S(=O)(=O)Nc1ccc2c(c1)C(=O)N([C@H](C)CO)C[C@@H](C)[C@@H](CN(C)Cc1ccc(C(F)(F)F)cc1)OCCCC[C@@H](C)O2 2.73%
O=C(Nc1ccccc1)N1C[C@@H]2[C@H](c3ccccc31)[C@@H](CO)N2CC1CCCC1 -14.1%
CCOC(=O)N(C)C[C@H]1OCc2ccccc2-c2ccccc2C(=O)N([C@H](C)CO)C[C@@H]1C -2.78%
O=C(CC1CC1)N1[C@@H](CO)[C@@H]2c3ccccc3N(S(=O)(=O)c3ccc(F)cc3)C[C@@H]21 -7.04%
CC(C)OC(=O)N(C)C[C@@H]1OCc2cn(nn2)CCCC(=O)N([C@H](C)CO)C[C@H]1C -7.79%
C[C@H](CO)N1C[C@H](C)[C@H](CN(C)Cc2ccc(-c3ccccc3)cc2)Oc2cc(C#C[C@@H](C)O)ccc2S1(=O)=O -18.9%
Cc1ccc(S(=O)(=O)N(C)C[C@@H]2OCCCC[C@@H](C)Oc3ccc(NS(=O)(=O)c4ccc(Cl)cc4)cc3C(=O)N([C@H](C)CO)C[C@H]2C)cc1 -25.3%
CCCC#Cc1ccc([C@H]2[C@@H](CO)N3CCCCN(S(=O)(=O)Cc4ccccc4)C[C@@H]23)cc1 6.68%
O=C1CN(S(=O)(=O)c2ccccc2)C[C@@H]2[C@H](c3ccc(C#Cc4ccccc4)cc3)[C@H](CO)N12 3.33%
C[C@H]1CN([C@@H](C)CO)S(=O)(=O)c2ccc(C#Cc3cccc(F)c3)cc2O[C@@H]1CN(C)S(=O)(=O)c1ccccc1F 5.03%
O=C(Nc1cc(F)ccc1F)N1CCCCN2[C@H](CO)[C@H](c3ccc(-c4ccccc4)cc3)[C@H]2C1 9.93%
C[C@@H]1CN([C@@H](C)CO)S(=O)(=O)c2ccc(/C=C/c3ccccc3)cc2O[C@@H]1CN(C)C(=O)Nc1cc(F)ccc1F -20.6%
CNC[C@H]1Oc2ccc(NC(=O)Nc3ccc(F)cc3)cc2CC(=O)N([C@H](C)CO)C[C@@H]1C 13.9%
C[C@H](CO)N1C[C@H](C)[C@H](CN(C)Cc2ccccc2F)Oc2cc(C#CC3CC3)ccc2S1(=O)=O 37.8%
OC[C@@H]1[C@H](c2ccccc2)C2(CN(Cc3nccs3)C2)N1Cc1cccnc1 30.3%
Cc1ccc(S(=O)(=O)N(C)C[C@@H]2OCCCC[C@H](C)Oc3ccc(NS(=O)(=O)c4ccccc4)cc3C(=O)N([C@H](C)CO)C[C@@H]2C)cc1 28.1%
COc1ccc(NC(=O)N(C)C[C@@H]2Oc3ccc(NS(=O)(=O)c4ccc(F)cc4)cc3C(=O)N([C@@H](C)CO)C[C@@H]2C)cc1 -16.2%
C[C@H](CO)N1C[C@H](C)[C@H](CN(C)C(=O)c2ccccc2F)Oc2ncc(Br)cc2C1=O -2.09%
COc1cccc(CNC(=O)C[C@H]2CC[C@@H]3[C@@H](COc4ccc(NC(=O)c5cccs5)cc4C(=O)N3C)O2)c1 5.59%
Cc1ccc(S(=O)(=O)N(C)C[C@H]2OCCCC[C@@H](C)Oc3ccc(NS(=O)(=O)c4ccc(Cl)cc4)cc3C(=O)N([C@@H](C)CO)C[C@@H]2C)cc1 -24.6%
Cc1ccc(S(=O)(=O)N(C)C[C@H]2OCCCC[C@@H](C)Oc3ccc(NS(=O)(=O)c4ccccc4)cc3C(=O)N([C@@H](C)CO)C[C@@H]2C)cc1 -8.6%
O=S(=O)(c1ccc(F)cc1)N1CCCCN2[C@H](CO)[C@H](c3ccc(C#CC4CCCC4)cc3)[C@H]2C1 10%
Cc1ccc(S(=O)(=O)N(C)C[C@H]2OCCCC[C@H](C)Oc3ccc(NS(=O)(=O)c4ccc(Cl)cc4)cc3C(=O)N([C@@H](C)CO)C[C@@H]2C)cc1 2.27%
C[C@@H]1CCCCO[C@@H](CN(C)S(=O)(=O)c2ccc(F)cc2)[C@H](C)CN([C@@H](C)CO)C(=O)c2cc(NC(=O)Nc3ccc4c(c3)OCO4)ccc2O1 -4.57%
COc1ccc(S(=O)(=O)N2CCC3(CC2)CN(C(=O)c2cccnc2)[C@@H](CO)c2c3c3ccc(OC)cc3n2C)cc1 12.7%
O=C(NCC[C@H]1CC[C@H](NS(=O)(=O)c2cccc(F)c2)[C@@H](CO)O1)C1CCOCC1 0.211%
CCNC(=O)C[C@H]1CC[C@H]2[C@@H](COc3ccc(NS(=O)(=O)c4ccccc4C)cc3C(=O)N2C)O1 -7.91%
C[C@@H]1CN([C@@H](C)CO)C(=O)c2cc(-c3cccc(F)c3)cnc2O[C@H]1CN(C)C(=O)Nc1cc(F)ccc1F -1.1%
COc1cc2c(cc1OC)CN(C(=O)[C@@H]1[C@H]3C(=O)O[C@H](c4ccccc4)[C@H](c4ccccc4)N3[C@H](c3ccc(OCCO)cc3)[C@@]13C(=O)Nc1ccc(C#CCNC(N)=O)cc13)CC2 -12.1%
C[C@@H]1CN([C@H](C)CO)C(=O)c2cc(NS(=O)(=O)c3ccc(Cl)cc3)ccc2O[C@H]1CN(C)Cc1ccc2c(c1)OCO2 16.1%
C[C@@H]1CN([C@@H](C)CO)C(=O)c2cc(-c3cccc(F)c3)cnc2O[C@@H]1CN(C)Cc1ccncc1 19.1%
C[C@H]1CN([C@@H](C)CO)C(=O)c2cccc(NC(=O)c3ccncc3)c2O[C@H]1CN(C)S(C)(=O)=O 16.1%
COc1ccc(S(=O)(=O)Nc2ccc3c(c2)C(=O)N([C@H](C)CO)C[C@H](C)[C@@H](CN(C)Cc2ccc(C(F)(F)F)cc2)OCCCC[C@@H](C)O3)cc1 -4.74%
Cc1cccc(S(=O)(=O)N(C)C[C@@H]2OCc3ccccc3-c3c(n(C)c4ccccc34)C(=O)N([C@H](C)CO)C[C@@H]2C)c1 -6.71%
